Test system: Chordin-like protein 2 (CHRDL2)
Experiment: compounds binding chordin-like 2 – biochemical, small-molecule microarray, 635 nm fluorescence, primary screen (AID 1126);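 note: printed compound slides probed with Chrdl2 protein at 4 µg/mL for 1 h at 4 C; score merges 667 nm emission intensity with signal to noise over three replicate slides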
Details: fluorescence 635 nm, higher = more signal

Going from `COc1ccc(C(=O)Nc2ccc(CN3C(=O)[C@@]4(O[C@@H](CC(=O)N5CCC[C@H]5CO)[C@H]([Si](C)(C)c5ccc(OC)cc5)[C@H]4C)c4ccccc43)cc2)cc1` to `COc1ccc(C(=O)Nc2ccc(CN3C(=O)[C@@]4(O[C@@H](CCO)[C@H]([Si](C)(C)c5ccc(OC)cc5)[C@H]4C)c4ccccc43)cc2)cc1`, the composite z-score falls from 0.989 to 0.959.

Going from `CN1C(=O)C2C=CC(C(O)C3=C[C@H]4C[C@@H](C3)C4(C)C)N(Nc3ccccc3)C2C1=O` (stereo not given in full) to `CN1C(=O)C2C=CC(C(O)c3ccccc3)N(Nc3ccccc3)C2C1=O` (stereo not given), the composite z-score falls from 0.307 to -1.02.

First: CS(=O)(=O)CCOC(=O)C1=CC(CCCO)=CC(c2ccc(CN3CCCC3)cc2)N(Cc2cc3c(cc2Br)OCO3)C=C1C(=O)OCCS(C)(=O)=O (stereo not given)
Second: CCOC(=O)C[C@H]1[C@H](OC(=O)Cc2ccc3c(c2)OCO3)[C@@H](NC(=O)c2ccc3ccccc3c2)c2cc(OCCCO)ccc2N1C(=O)c1ccccc1
The composite z-score of the first is higher: 0.373 for the first, 0.308 for the second.

Going from `COC(=O)[C@@]1(Cc2ccc(OC)cc2)[C@H]2c3cc(C(=O)N4CCCC4)n(Cc4ccccc4)c3C[C@H]2CN1C(=O)c1ccccc1` to `COC(=O)[C@@]1(Cc2ccc(OC)cc2)[C@H]2c3cc(C(=O)N(C)C)n(Cc4cccc5ccccc45)c3C[C@H]2CN1C(=O)c1ccccc1`, the composite z-score rises from -0.401 to 0.0735.

Compared with `C[N+](C)(C)CCCCNC(=O)[C@H]1C[C@H]2C(=O)N[C@@H](Cc3ccccc3)C(=O)N2[C@H]1c1ccc(O)cc1`, `CN(C)CCCC[C@@H]1NC(=O)[C@H]2C[C@@H](C(=O)NCCCCCNC(=O)CS)[C@@H](c3cccc(OCCO)c3)N2C1=O` is lower in composite z-score: 1.05 for the first, 0.651 for the second.

First: C[C@]1(C(=O)NC2CC2)c2ccccc2C(=O)N(Cc2cc(C(F)(F)F)cc(C(F)(F)F)c2)[C@H]1c1ccc(CO)cc1
Second: COc1ccc(CCNC(=O)[C@@]2(C)c3ccccc3C(=O)N(Cc3cc(F)cc(C(F)(F)F)c3)[C@H]2c2ccc(CO)cc2)cc1
The composite z-score of the first is higher: 0.39 for the first, 0.126 for the second.

First: CCCC#C[Si](O[C@H](CC)c1cn([C@H](CO)Cc2ccccc2)nn1)(C(C)C)C(C)C
Second: C#CCN(Cc1ccccc1Br)C(/C=C/c1ccccc1)CO (stereo not given)
The composite z-score of the first is higher: 0.322 for the first, 0.188 for the second.

First: CC(=O)N1Cc2ccccc2C[C@@]2(COC(c3ccc(OCCCO)cc3)=N2)C1=O
Second: C=CC[C@]1(C(=O)N2CCCCC2)N=C(c2ccc(OCCCO)cc2)O[C@H]1c1ccccc1
The composite z-score of the first is higher: 0.341 for the first, 0.238 for the second.

First: CC(C)(C)OC(=O)CC[C@@]1(C(=O)NCCN2CCOCC2)N=C(c2ccc(OCCCO)cc2)O[C@@H]1c1ccccc1N=[N+]=[N-]
Second: CN(C)C(=O)[C@@]1(Cc2ccccc2)N=C(c2ccc(OCCCO)cc2)O[C@H]1c1ccccc1N=[N+]=[N-]
The composite z-score of the first is higher: 0.178 for the first, 0.152 for the second.

Going from `CC(=O)n1cc(C(O)C2C=CC3C(=O)N(C)C(=O)C3N2Nc2ccccc2)c2ccccc21` (stereo not given) to `COc1ccc(C(O)C2C=CC3C(=O)N(c4ccccc4)C(=O)C3N2Nc2ccccc2F)cc1OCc1ccccc1` (stereo not given), the composite z-score falls from 1.25 to -0.175.

First: C=C(COC)/C(=C/C[C@H](OC(=O)c1ccncc1)c1ccc(OCCO)cc1)c1cnc2ccccc2c1
Second: CN1C(=O)[C@]2(Cc3ccccc3)N=C(c3ccc(OCCCO)cc3)O[C@@H]2c2ccccc21
The composite z-score of the first is higher: 1.26 for the first, 0.572 for the second.

Going from `COc1ccc(C#Cc2ccc3c(c2)[C@]2(C(=O)N3)[C@H](c3ccccc3OCCO)N3[C@H](c4ccccc4)[C@H](c4ccccc4)OC(=O)[C@H]3[C@@H]2C(=O)O)cc1` to `COCCOC(=O)N1C(=O)[C@@]2(c3cc(C#Cc4ccc(OC)cc4)ccc31)[C@H](C(N)=O)[C@H]1C(=O)O[C@H](c3ccccc3)[C@H](c3ccccc3)N1[C@@H]2c1ccccc1OCCO`, the composite z-score rises from -0.0011 to 0.565.

Compared with `O=C1OCCC/C=C\[C@H]2OC34C=CCN(Cn5nnc6ccccc65)C(=O)[C@H]3N(CCO)C(=O)[C@@H]4C12` (stereo not given in full), `CCCCCN1CC=CC23O[C@@H]4/C=C\CCCOC(=O)C4[C@H]2C(=O)N(CCCO)[C@@H]3C1=O` (stereo not given in full) is higher in composite z-score: -1.89 for the first, -0.343 for the second.

First: C=CCN1C(=O)[C@@]2(O[C@@H](CCO)[C@H]([Si](C)(C)c3ccc(OC)cc3)[C@H]2C)c2cc(NC(=O)c3ccc(OC)cc3)ccc21
Second: COc1ccc([Si](C)(C)[C@@H]2[C@@H](CC(=O)N3Cc4ccccc4C[C@H]3CO)O[C@]3(C(=O)N(C)c4c(Br)cc(C)cc43)[C@H]2C)cc1
The composite z-score of the first is lower: 0.927 for the first, 1.11 for the second.

First: O=C1OCC=C[C@H]2OC34C=CCN(CCN5CCOCC5)C(=O)[C@H]3N(CCCO)C(=O)[C@@H]4[C@@H]12 (stereo not given in full)
Second: O=C1OCCC=C[C@H]2OC34C=CCN(CCN5CCOCC5)C(=O)[C@H]3N(CCCCCCO)C(=O)[C@@H]4C12 (stereo not given in full)
The composite z-score of the first is higher: 0.0732 for the first, -0.592 for the second.

First: CN(C)C(=O)[C@]1(Cc2ccccc2N=[N+]=[N-])N=C(c2ccc(OCCCO)cc2)O[C@@H]1c1ccccc1
Second: COCCOC(=O)N1C(=O)[C@@]2(c3cc(C#CCCO)ccc31)[C@H](C(=O)Nc1nc3ccccc3s1)[C@H]1C(=O)O[C@H](c3ccccc3)[C@H](c3ccccc3)N1[C@@H]2c1ccc(OCCO)cc1
The composite z-score of the first is lower: 0.0709 for the first, 0.387 for the second.

First: COc1ccc(C(=O)O[C@H]2CC[C@]3(C)C4=C(CCC3C2(C)C)[C@]2(C)CC[C@H]([C@H](C)CCCC(C)C)[C@@]2(C)CC4)cc1 (stereo not given in full)
Second: COc1ccc(C(O)C2C=CC3C(=O)NC(=O)C3N2Nc2ccccn2)cc1 (stereo not given)
The composite z-score of the first is lower: 0.575 for the first, 1 for the second.

With `CCOC(=O)C[C@H]1[C@H](OC(=O)c2ccc(C(=O)c3ccccc3)cc2)[C@@H](NC(=O)c2ccc(-c3ccccc3)cc2)c2cc(OCCCO)ccc2N1C(=O)c1ccccc1` the composite z-score was 0.303.
